# Measurements from PubChem BioAssay (EPA / NIEHS).
# “And” between values parts separate entries of the source, which are not always exact repeats. Equal values may be shown once. The source made the active and inactive calls. The calls were made as follows: active = hit-call score of the fitted dose curve at least 0.9, where 1 is the maximum; inactive = score below 0.9.
# Read-out: urokinase Plasminogen Activator (uPA), PLAU (gene 5328)
# Assay: BSK_BF4T_uPA: BioMAP Diversity Plus: BF4T Assay for urokinase Plasminogen Activator (uPA) Biomarker Activity (AID 2284275)
# Conditions: primary human bronchial epithelial cells with fibroblasts
# Method in brief: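 uPA levels measured by ELISA at 24 hours in BF4T cultures (bronchial epithelial cells plus dermal fibroblasts) and compared with DMSO; cytotoxicity tracked in parallel cultures by sulforhodamine B staining.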
row,Structure (SMILES),outcome
1,NC(=O)C(F)(F)C(F)(F)C(F)(F)C(F)(F)C(N)=O,inactive
2,O=C(O)CCC(F)(F)C(F)(F)C(F)(F)C(F)(F)C(F)(F)C(F)(F)C(F)(F)F,inactive
3,OCC(F)(F)C(F)(F)C(F)(F)CO,inactive
4,NC(=O)C(F)(F)C(F)(F)C(F)(F)F,inactive
5,CN(C(=O)C(F)(F)C(F)(F)C(F)(F)F)[Si](C)(C)C,inactive
6,C[Si](Cl)(Cl)CCC(F)(F)C(F)(F)C(F)(F)C(F)(F)C(F)(F)C(F)(F)F,inactive
7,O=C(O)C(F)(F)C(F)(F)C(F)(F)OC(F)(F)F,inactive
8,NCC(F)(F)C(F)(F)C(F)(F)C(F)(F)C(F)(F)C(F)(F)C(F)(F)C(F)(F)F,inactive
9,CCOC(=O)CC(=O)C(F)(F)C(F)(F)F,inactive
10,O=S(=O)(OCC(F)(F)F)C(F)(F)C(F)(F)C(F)(F)C(F)(F)F,inactive

# Read-out: Matrix Metallopeptidase 9 (MMP9), MMP9 (gene 4318)
# Assay: BSK_BF4T_MMP9: BioMAP Diversity Plus: BF4T Assay for Matrix Metallopeptidase 9 (MMP9) Biomarker Activity (AID 2284276)
# Conditions: primary human bronchial epithelial cells with fibroblasts
# Method in brief: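 MMP-9 levels were measured by ELISA after 24 h exposure of bronchial epithelial cell/dermal fibroblast co-cultures, with DMSO as baseline. Parallel cultures were stained with 0.1% SRB after TCA fixation, read at 560 nm, to flag overt cytotoxicity.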
Structure (SMILES),outcome,AC50
O=C(O)C(F)(F)C(F)(F)C(F)(F)C(F)(F)C(F)(F)C(F)(F)C(F)F,inactive,
C=CC(=O)OCC(F)(F)C(F)(F)C(F)(F)COC(=O)C=C,,21.5 µM (active) and 21.8 µM (active)
COC(F)(C(F)F)C(F)(F)F (centres undefined),inactive,
O=S(=O)(O)CCC(F)(F)C(F)(F)C(F)(F)C(F)(F)F,inactive,
NC(=O)C(F)(F)C(F)(F)C(F)(F)C(F)F,inactive,
OCCCC(F)(F)C(F)(F)C(F)(F)C(F)(F)C(F)(F)C(F)(F)C(F)(F)C(F)(F)F,,30 µM (active) and 17.2 µM (active)
FC(F)(F)C(F)(F)C(F)(F)C(F)(F)C(F)(F)C(F)(F)CC[Si](Cl)(Cl)Cl,inactive,
OCC(O)CC(F)(F)C(F)(F)C(F)(F)C(F)(F)F (centres undefined),inactive,
OCC(F)(F)C(F)(F)C(F)(F)C(F)(F)C(F)(F)C(F)(F)C(F)(F)C(F)(F)CO,,27.6 µM (active) and 23.7 µM (active)
C=CC(=O)OCCC(F)(F)C(F)(F)C(F)(F)C(F)(F)F,inactive,
FC(F)(F)C(F)(F)C(F)(F)CC1CO1 (centres undefined),inactive,
NC(=O)C(F)(F)C(F)(F)C(F)(F)C(F)(F)C(F)(F)C(F)(F)C(F)(F)F,inactive,
NC(=O)C(F)(F)C(F)(F)C(F)(F)C(F)(F)C(N)=O,inactive,
O=C(O)CCC(F)(F)C(F)(F)C(F)(F)C(F)(F)C(F)(F)C(F)(F)C(F)(F)F,inactive,
OCC(F)(F)C(F)(F)C(F)(F)CO,inactive,
NC(=O)C(F)(F)C(F)(F)C(F)(F)F,inactive,
CN(C(=O)C(F)(F)C(F)(F)C(F)(F)F)[Si](C)(C)C,inactive,
C[Si](Cl)(Cl)CCC(F)(F)C(F)(F)C(F)(F)C(F)(F)C(F)(F)C(F)(F)F,inactive,
O=C(O)C(F)(F)C(F)(F)C(F)(F)OC(F)(F)F,inactive,
NCC(F)(F)C(F)(F)C(F)(F)C(F)(F)C(F)(F)C(F)(F)C(F)(F)C(F)(F)F,inactive,
CCOC(=O)CC(=O)C(F)(F)C(F)(F)F,inactive,
O=S(=O)(OCC(F)(F)F)C(F)(F)C(F)(F)C(F)(F)C(F)(F)F,inactive,

# Read-out: Interleukin-8 (IL8), CXCL8 (gene 3576)
# Assay: BSK_IMphg_IL8: BioMAP Diversity Plus: IMphg Assay for Interleukin-8 (IL8) Biomarker Activity (AID 2284277)
# Conditions: primary human endothelial cells with macrophages
# Method in brief: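 IL-8 levels were measured by ELISA 24 h after dosing in primary human venular endothelial cell–macrophage cultures, referenced to DMSO; parallel SRB staining monitored overt cytotoxicity.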
Structure (SMILES),AC50,outcome
O=C(O)C(F)(F)C(F)(F)C(F)(F)C(F)(F)C(F)(F)C(F)(F)C(F)F,30 µM (active) and 21.7 µM (active) and 32.1 µM (active),
C=CC(=O)OCC(F)(F)C(F)(F)C(F)(F)COC(=O)C=C,50.7 µM (active) and 45.9 µM (active),
COC(F)(C(F)F)C(F)(F)F (centres undefined),,inactive
O=S(=O)(O)CCC(F)(F)C(F)(F)C(F)(F)C(F)(F)F,,inactive
NC(=O)C(F)(F)C(F)(F)C(F)(F)C(F)F,,inactive
OCCCC(F)(F)C(F)(F)C(F)(F)C(F)(F)C(F)(F)C(F)(F)C(F)(F)C(F)(F)F,,inactive
FC(F)(F)C(F)(F)C(F)(F)C(F)(F)C(F)(F)C(F)(F)CC[Si](Cl)(Cl)Cl,,inactive
OCC(O)CC(F)(F)C(F)(F)C(F)(F)C(F)(F)F (centres undefined),,inactive
OCC(F)(F)C(F)(F)C(F)(F)C(F)(F)C(F)(F)C(F)(F)C(F)(F)C(F)(F)CO,48.8 µM (active) and 48.9 µM (active),
C=CC(=O)OCCC(F)(F)C(F)(F)C(F)(F)C(F)(F)F,,inactive
FC(F)(F)C(F)(F)C(F)(F)CC1CO1 (centres undefined),,inactive
NC(=O)C(F)(F)C(F)(F)C(F)(F)C(F)(F)C(F)(F)C(F)(F)C(F)(F)F,,inactive
NC(=O)C(F)(F)C(F)(F)C(F)(F)C(F)(F)C(N)=O,,inactive
O=C(O)CCC(F)(F)C(F)(F)C(F)(F)C(F)(F)C(F)(F)C(F)(F)C(F)(F)F,1.98 µM (active) and 2.14 µM (active),
OCC(F)(F)C(F)(F)C(F)(F)CO,,inactive
NC(=O)C(F)(F)C(F)(F)C(F)(F)F,,inactive
CN(C(=O)C(F)(F)C(F)(F)C(F)(F)F)[Si](C)(C)C,,inactive
C[Si](Cl)(Cl)CCC(F)(F)C(F)(F)C(F)(F)C(F)(F)C(F)(F)C(F)(F)F,,inactive
O=C(O)C(F)(F)C(F)(F)C(F)(F)OC(F)(F)F,,inactive
NCC(F)(F)C(F)(F)C(F)(F)C(F)(F)C(F)(F)C(F)(F)C(F)(F)C(F)(F)F,,inactive
CCOC(=O)CC(=O)C(F)(F)C(F)(F)F,,inactive
O=S(=O)(OCC(F)(F)F)C(F)(F)C(F)(F)C(F)(F)C(F)(F)F,,inactive
